Tb PYK inh = inhibitors of Trypanosoma brucei pyruvate kinase | 410,000 tested, 0.12% active | Potency, µM (titrated, usually from 76.8 µM), inactives show at the top dose activity, negative = inhibition, hits mostly inhibitors | AID 624173 | TbPYK enzyme, Kinase-Glo Plus ATP luminescence, 45 min | Q57TT1; note: potency is the fitted concentration of half-maximal effect; % is set by controls: 0 for no effect and ±100 for the full control effect; nearly all actives have a fitted effect of over 50% in size
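Luminescent Kinase-Glo Plus end-point after 45 min room-temperature reaction of T. brucei pyruvate kinase started with 130 uM ADP (final). Buffer TEA 50 mM pH 7.2 with KCl, MgCl2, BSA, Tween-20; titration-based qHTS with fitted concentration-effect curves.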
Sm TGR block = blocks Schistosoma mansoni thioredoxin glutathione reductase; Q962Y6; purified TGR, DTNB reduction, TNB absorbance 405 nm; Potency, µM (series often up to 114 µM), without a hit: top-dose activity change, negative = inhibition, most hits filed as inhibitors; 360,000 tested, 3% active; note: potency is the fitted concentration of half-maximal effect; % is set by controls: 0 for no effect and ±100 for the full control effect; nearly all actives have a fitted effect of over 60% in size
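First, TGR (20 nM dispensed) and NADPH were mixed with compound. Second, a 15 min room-temperature incubation followed. Third, further NADPH and then DTNB were added to start the reaction. Finally, TNB absorbance was monitored kinetically.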
Cycloheximide cs = affects cycloheximide protein synthesis inhibition readout, counter-screen; 300,000 tested, 12% active; cell reporter, cycloheximide protein synthesis inhibition counterscreen; max response, %; AID 2314; in the data active = max response mostly above about 13%, no sharp cut-off; inactive = mostly below about 14%; note: read at 38.3 µM for the half of the compounds with a filed dose; 0% is about no effect
Shiga inhibitor = Shiga toxin inhibition. Vero cells, Shiga toxin protein synthesis inhibition reporter. inhibition, % at 38.7 µM. 290,000 tested, 9.2% active; in the data active = inhibition mostly above about 28%, no sharp cut-off; inactive = mostly below about 43%; note: 0% is about no effect
LmPK inhibitor = inhibitors of Leishmania mexicana pyruvate kinase; Q27686; purified LmPK, Kinase-Glo ATP luminescence, 1 h; Potency, µM (top dose mostly 57.5 µM), inactives show at the top dose activity change, negative = inhibition, usual class: inhibitors; 290,000 tested, 0.37% active; note: potency is the fitted concentration of half-maximal effect; % is set by controls: 0 for no effect and ±100 for the full control effect
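In 50 mM imidazole pH 7.2 with 7 mM MgCl2, LmPK (0.1 nM) turned over PEP (0.5 mM) and ADP (0.1 mM) for 1 h at room temperature. Luciferase read-out of ATP.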
Giardia FBPA inh = blocks Giardia fructose-bisphosphate aldolase activity. purified Giardia FBPA. Potency, µM (titrated, usually from 59.6 µM), for the others: at the highest dose activity, negative = inhibition, actives largely listed as inhibitors. 290,000 tested, 0.71% active. AID 2451; note: potency is the fitted concentration of half-maximal effect; % is set by controls: 0 for no effect and ±100 for the full control effect; nearly all actives have a fitted effect of over 55% in size
Target sequence (A8B2U2 whole entry, looked up): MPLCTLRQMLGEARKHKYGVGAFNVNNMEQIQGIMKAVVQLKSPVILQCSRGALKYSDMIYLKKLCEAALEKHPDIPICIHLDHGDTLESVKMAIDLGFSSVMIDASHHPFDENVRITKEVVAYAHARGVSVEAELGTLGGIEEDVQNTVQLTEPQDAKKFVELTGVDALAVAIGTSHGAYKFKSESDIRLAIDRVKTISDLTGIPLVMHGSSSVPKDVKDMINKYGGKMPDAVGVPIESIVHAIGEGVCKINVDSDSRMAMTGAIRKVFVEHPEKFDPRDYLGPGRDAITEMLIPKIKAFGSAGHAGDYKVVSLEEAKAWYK
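40 nM FBPA preincubated 10 min at RT with compound (up to 57.5 uM final), then substrate plus GAPDH/TPI/NAD/arsenate coupling and diaphorase/resazurin added. Fluorescence read after 20 min at RT, 525/598 nm.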
* hit, by the source's call; u = inconclusive; x = no result shown; + = active, no number; [ ] = remark or other dose. The full list was thinned out, with hits kept by preference. Unless noted, calls come from the whole dose curve; as a rule, active = well fitted curve in the direction sought with a large enough effect; inconclusive = small, poorly fitted or top-dose-only effect, or another doubt; inactive = no such curve, though single readings can be large; an effect the other way counts as inactive or inconclusive.

SMILES	Tb PYK inh	Sm TGR block	Cycloheximide cs	Shiga inhibitor	LmPK inhibitor	Giardia FBPA inh
COc1ccccc1-n1c(CNC(=O)c2ccc(S(=O)(=O)N3CCOCC3)cc2)n[nH]c1=S	-25.4%	0.0%	1.4	-3.9	-22.6%	-15.9%
COCCNC(=S)Nc1ccc2nc(N3CCCC3)cc(C)c2c1	6.9%	44.7µM*	-4.1	6.0	-5.0%	1.0%
Cc1cc(NC(=O)CSc2ccccn2)cc(NC(=O)CSc2ccccn2)c1	-10.8%	5.4%	-1.6	-7.3	-4.2%	6.9%
O=C(/C=C/c1cccs1)N1CCCC1	-1.5%	11.6%	15.8*	46.3*	-8.7%	14.8%
COc1ccccc1N1CCN(C(=O)/C=C/c2cccs2)CC1	-2.4%	-1.4%	17.5*	54.2*	0.8%	7.4%
CCc1ccccc1NS(=O)(=O)c1ccc2c(c1)OCC(C(=O)N1CCCC1)O2 (stereo not drawn)	-7.5%	u	x	x	x	x
CCCCN1C(=O)c2[nH]nc(-c3ccccc3O)c2C1c1ccc(C(C)(C)C)cc1 (stereo not drawn)	1.9%	8.4%	x	x	x	x
COC(=O)c1c(-c2cccs2)csc1NC(=O)c1ccc(Cl)cc1	-28.8%	0.4%	x	x	x	x
COc1ccccc1NC(=O)c1sc2nc(N3CCOCC3)c3c(c2c1N)CCCC3	-15.2%	-11.9%	16.0	28.7	-4.2%	x
Cc1ccc(Nc2nc(N)nc(CCl)n2)cc1	-1.2%	11.2µM*	75.3*	96.0*	-12.5%	-10.3%
Cc1nn(-c2ccccc2)c(C)c1NC(=O)COC(=O)c1ccc(O)cc1O	-0.5%	-11.3%	-1.7	13.8	-8.1%	x
CCOc1cc(/C=N/Nc2nc(=O)[nH]nc2C)ccc1O	-1.6%	0.3%	42.8*	71.1*	-11.8%	u
CCOC(=O)c1[nH]c(C)c(CN(CCc2ccccc2)S(C)(=O)=O)c1C	-0.6%	-2.9%	-1.4	-21.0	5.1%	1.5%
Cc1ccc(N2C(=O)[C@@H]3[C@H](C2=O)C2c4ccccc4C=NN2[C@@H]3C(=O)c2ccc(Cl)cc2)cc1 (stereo partly drawn)	7.3%	-17.6%	-1.8	-3.3	-1.4%	-4.1%
CC(C)c1onc(C(=O)Nc2cccnc2Cl)c1[N+](=O)[O-]	8.7%	44.7µM*	7.0	27.4	-2.5%	-13.2%
CC(C)n1cnc2cc(NCc3nc4ccccc4n3C)ccc21	-27.4%	-11.2%	72.7*	81.8*	u	-2.8%
COc1ccc(C(CNC(=O)c2oc3ccccc3c2C)N2CCCCC2)cc1 (stereo not drawn)	5.8%	-1.3%	x	x	x	x
NC(N)=NCCC[C@H](N)C(=O)N1CCC[C@H]1C(=O)N1CCC[C@H]1C(=O)NCC(=O)N[C@@H](Cc1ccccc1)C(=O)N[C@@H](CO)C(=O)N1CCC[C@H]1C(=O)N[C@@H](Cc1ccccc1)C(=O)O	x	x	0.7	-4.4	x	2.1%
CCOc1ccc2nc(NC(=O)CCC(=O)c3cccs3)sc2c1	-10.6%	0.0%	30.3*	86.9*	-1.6%	-3.4%
Cn1c(SCc2nc3ccccc3c(=O)[nH]2)nnc1-c1ccco1	-8.3%	u	-0.6	-3.5	-0.2%	-3.2%
Cc1cc(Cl)ccc1Nc1ncccc1C(N)=O	-1.4%	5.2%	68.9*	69.3*	0.9%	-4.7%
CC(=O)c1ccc(Nc2ncnc3c2oc2ccccc23)cc1	2.9%	0.0%	57.2*	65.8*	-1.9%	7.5%
Cc1cccc(Nc2nc(CC(=O)O)cs2)c1	2.0%	-9.3%	41.5*	104.9*	-5.8%	-0.3%
Cc1ccc2sc(NC(=O)C3CC3)nc2c1C	1.4%	1.8%	36.2*	63.3*	3.4%	-0.3%
O=S(=O)(c1cccc(-c2cn3cccnc3n2)c1)N1CCCCCC1	2.3%	0.0%	-1.4	-5.0	-0.4%	0.9%
SMILES	Tb PYK inh	Sm TGR block	Cycloheximide cs	Shiga inhibitor	LmPK inhibitor	Giardia FBPA inh
CCn1c(SCc2c(Cl)cccc2Cl)nnc1-c1nn(-c2ccccc2)ccc1=O	-13.1%	100µM*	1.0	-11.1	2.2%	15.6%
CC1=C(C(=O)N2CCOCC2)CC(CC(=O)NCC2CCCCC2)C(=O)N1CCC1=CCCCC1 (stereo not drawn)	-6.8%	x	x	x	x	x
Cc1ccc(-c2csc(=Nc3ccccc3)n2CCCO)cc1	-1.7%	2.0%	x	x	x	x
O=C(Nc1ccc(Cl)cc1)N1CCSCC1	4.1%	0.0%	7.5	20.9	3.8%	-0.7%
COc1ccc(CCNC(=O)c2noc(C(C)C)c2[N+](=O)[O-])cc1OC	-9.5%	35.5µM*	-5.3	-7.9	-0.7%	-3.8%
Cc1c(C(=O)Nc2nccs2)oc2ccccc12	-0.7%	x	x	x	x	x
CCN1/C(=C\C(=S)Nc2ccccc2)Sc2ccccc21	-20.4%	4.0%[57.1 µM]	30.8*	56.3*	-1.1%	-8.8%
CN1CCN(C(c2ccccn2)c2cc(Cl)c3cccnc3c2O)CC1 (stereo not drawn)	7.1%	1.26µM*	-0.8	15.5	11.6%	-14.3%
CCOc1ccc(NC(=O)CN2CCCN(Cc3cc(C)ccc3C)S2(=O)=O)cc1	4.4%	-11.0%	x	x	x	x
CC(C)c1onc(C(=O)NCc2ccccc2)c1[N+](=O)[O-]	-0.3%	-2.6%	22.7*	40.9*	0.6%	0.3%
COc1ccc(S(=O)(=O)N2CCCCCC2)cc1C(=O)N(C)Cc1ccc(OC)c(OC)c1OC	0.8%	-0.6%	x	x	x	x
O=c1c2ccccc2oc2c1oc1ccccc12	-4.6%	x	x	x	x	x
Cc1ccc2nc(-c3ccc(N4C(=O)CC(N5CCC(C(N)=O)CC5)C4=O)cc3)sc2c1 (stereo not drawn)	x	-35.0%	25.6*	32.9	-2.7%	0.9%
CNC(=O)c1ccc(-c2nc(-c3ccccc3)cs2)cc1	-3.9%	-13.8%	32.5*	43.1*	4.0%	2.5%
Cn1c(Cc2nc3ccccc3n2C)nc2ccccc21	-10.5%	-4.6%	x	x	x	x
CCOC(=O)c1cn2ccc(C)cc2n1	-21.6%	38.8%	29.0*	76.8*	-9.9%	-5.8%
O=C(OCc1ccc(COC(=O)c2ccccn2)cc1)c1ccccn1	-5.3%	15.4%	29.7*	66.3*	-12.3%	5.0%
O=C(CN1C(=O)NC2(CCCCCC2)C1=O)N1CCCCC1	0.7%	-5.0%	x	x	x	x
O=C(CCC1CCCCC1)NCc1ccc(F)cc1	-20.1%	42.6%	23.3*	+	3.6%	5.3%
CCn1c(=O)cc(OCC(=O)Nc2cc(OC)c(OC)c(OC)c2)c2ccccc21	-4.5%	u	x	x	x	x
COCC(=O)Nc1nc(-c2ccc(-c3ccccc3)cc2)cs1	-0.5%	4.6%	64.7*	80.9*	-2.3%	-6.3%

Compound activity deposited in PubChem by National Center for Advancing Translational Sciences (NCATS).
